Laboratory results as given in PubChem BioAssay (NCI).
The panel holds about 83,000 compounds, 20% with a hit somewhere; the sample as a whole holds those more often.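 Step 1: grow cells in 96-well plates. Step 2: add test compound at a single concentration. Step 3: incubate 48 h. Step 4: record percent growth.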 A number with no mark means an inactive call. The source made the active and inactive calls. Rule for the calls: active = growth percent below 10; inactive = the rest.

Experiments:
Experiment in all cases: NCI-60 one-dose screen, 48 h (100 = growth as untreated, 0 = no growth, -100 = all killed)
Conditions in all cases: 10 µM
NCI-H23 lung = test system: NCI-H23 lung
NCI-H226 lung = test system: NCI-H226 lung
NCI-H322M lung = test system: NCI-H322M lung
HOP-62 NSCLC = test system: HOP-62 NSCLC
NCI-H460 lung = test system: NCI-H460 lung
HOP-92 NSCLC = test system: HOP-92 NSCLC
NCI-H522 lung = test system: NCI-H522 lung
A549/ATCC NSCLC = test system: A549/ATCC NSCLC
786-0 renal = test system: 786-0 renal
COLO 205 colon = test system: COLO 205 colon
DU-145 prostate = test system: DU-145 prostate
K-562 leukemia = test system: K-562 leukemia
MDA-MB-231 breast = test system: MDA-MB-231 breast
RXF 393 renal = test system: RXF 393 renal
SF-268 CNS = test system: SF-268 CNS
SF-295 CNS = test system: SF-295 CNS
SF-539 CNS = test system: SF-539 CNS
UACC-257 melanoma = test system: UACC-257 melanoma
M14 melanoma = test system: M14 melanoma

| Structure (SMILES) | growth (NCI-H23 lung) [%] | growth (NCI-H226 lung) | growth (NCI-H322M lung) [%] | growth (HOP-62 NSCLC) [%] | growth (NCI-H460 lung) | growth (HOP-92 NSCLC) [%] | growth (NCI-H522 lung) | growth (A549/ATCC NSCLC) | growth (786-0 renal) [%] | growth (COLO 205 colon) | growth (DU-145 prostate) | growth (K-562 leukemia) | growth (MDA-MB-231 breast) | growth (RXF 393 renal) | growth (SF-268 CNS) [%] | growth (SF-295 CNS) | growth (SF-539 CNS) | growth (UACC-257 melanoma) [%] | growth (M14 melanoma) |
| --- | --- | --- | --- | --- | --- | --- | --- | --- | --- | --- | --- | --- | --- | --- | --- | --- | --- | --- | --- |
| COC(=O)c1ccc(Cn2ccc(=O)[nH]c2=O)cc1 | 105 | 103% | 116 | 106 | 114% | 99.3 | 93.2% | 105% | 80.5 | 113% | 105% | 113% | 99.4% | 108% | 119 | 109% | 83.8% | 112 | 102% |
| COc1cc(/C=C/C(=O)c2cc(-c3ccc(F)cc3)ccc2O)cc(OC)c1OC | 56.3 | 83.5% | 93.6 | 115 | 80.6% | 57.8 | 58.7% | 83.5% | 94.1 | 88.2% | 91.1% | 34.5% | 60.7% | 104% | 85.7 | 95.1% | 89% | 68.4 | 86.2% |
| Oc1ccc(Cn2cc3c(c2-c2ccccc2)CCc2cnoc2-3)cc1 | 92.8 | 96.4% | 116 | 99.2 | 105% | 79.2 | 84.5% | 84.1% | 92.9 | 98% | 106% | 70% | 81.5% | 110% | 106 | 82% | 94.5% | 92.2 | 89.5% |
| CCOc1nc(-c2ccccc2)cc2c(O)c(C(=O)NCCCO)[nH]c(=O)c12 | 103 | 94.7% | 106 | 91.1 | 110% | 66 | 77.4% | 106% | 106 | 118% | 100% | 111% | 102% | 63.2% | 103 | 77.5% | 93.9% | 122 | 94.4% |
| Cc1cn(C(=O)/C(Cl)=C(/Cl)C(=O)O)c2ccccc12 | 96.7 | 97.6% | 128 | 88 | 114% | 80.4 | 110% | 111% | 116 | 91.7% | 113% | 97.9% | 96.3% | 112% | 103 | 112% | 111% | 111 | 99.7% |
| COc1cc([C@@H]2c3cc4c(cc3[C@H](SC(=N)N)[C@H]3COC(=O)[C@H]23)OCO4)cc(OC)c1OC | 13.7 | 0.754% (active) | 13 | 51.4 | 5.84% (active) | 68.5 | -7.12% (active) | 18.3% | 10.3 | -67.2% (active) | 6.78% (active) | 13.8% | -5.46% (active) | 27.1% | 30.3 | -20.4% (active) | -22.5% (active) | 57.1 | 16.9% |
| [O-]c1c[n+](-c2ccc(Cl)cc2)no1 | 106 | 103% | 94.1 | 91.3 | 101% | 83.8 | 122% | 108% | 108 | 103% | 107% | 106% | 80.1% | 116% | 100 | 112% | 119% | 104 | 104% |
| Cc1ccc(NS(=O)(=O)c2ccccc2)c(NS(=O)(=O)c2ccccc2)c1 | 87.1 | 105% | 109 | 86.5 | 102% | 93.5 | 102% | 103% | 108 | 97.5% | 92.8% | 108% | 103% | 130% | 102 | 104% | 110% | 107 | 102% |
| COc1cc(Cn2c(-c3ccccc3)c(Cl)c3c2-c2oncc2CC3)cc(OC)c1 | 72.2 | 109% | 68.5 | 102 | 46.3% | 51.7 | 9.45% (active) | 53.5% | 74.7 | 113% | 95.9% | 12.9% | 67.5% | 115% | 68.8 | 61% | 93.9% | 86 | 79% |
| CC(C)CCN(CCCNc1c2c(nc3cc(Cl)ccc13)CCCC2)CCC(C)C | 62.3 | 53.8% | 75 | 77.9 | 55.7% | 12.3 | 82.1% | 85.4% | 80.1 | 32.6% | 72.1% | 22.7% | 21.8% | 59.9% | 73.9 | 66.7% | 69.8% | 71.4 | 4.03% (active) |
| Nc1nc(SCC#CCCl)c2[nH]cnc2n1 | 66.2 | 65.1% | 62.7 | 94.2 | 29% | 39.9 | 20.1% | 54.5% | 41.5 | 47.7% | 56.5% | 38.2% | 65.6% | 46.7% | 52.8 | 60.2% | 50.4% | 50 | 54.2% |
| CC(=O)Nc1nc(C)c(C(=O)N/N=C/c2cccn2C)s1 | 96 | 90.7% | 150 | 109 | 109% | 56.1 | 86% | 104% | 111 | 125% | 106% | 54.3% | 102% | 119% | 95.9 | 114% | 103% | 120 | 115% |
| CCOC(=O)c1c(O)c2cc(-c3ccccc3)nc(OCC)c2c(=O)n1C | 85.8 | 79% | 122 | 93.2 | 110% | 51.7 | 98.9% | 99.4% | 94 | 117% | 107% | 97.1% | 95.9% | -0.249% (active) | 94.3 | 95.6% | 94.6% | 54.9 | 87.8% |
| O=C(O)c1ccccc1C(=O)c1cccc2c(F)cccc12 | 102 | 97.4% | 108 | 105 | 115% | 83 | 103% | 96.9% | 104 | 102% | 112% | 108% | 99.2% | 114% | 111 | 122% | 104% | 98.4 | 103% |
| COc1cc(-c2n/c(=C\c3c(O)[nH]c4ccccc34)cc3c2=Nc2ccccc2-3)cc(OC)c1OC | 22.9 | 22% | 47.3 | 41.4 | 3.31% (active) | 22.9 | -7.72% (active) | 9.21% (active) | 16.7 | -49.2% (active) | 11.5% | 6.57% (active) | 10.8% | -22.3% (active) | 19.3 | 8.6% (active) | 1.21% (active) | 56.2 | -5.09% (active) |
| O=C(NCc1cn(Cc2cccc(Oc3ccccc3)c2)nn1)c1cccnc1Nc1ccccc1 | 51.9 | 61.5% | 76.9 | 54.8 | 27% | 34.9 | 54.5% | 50.6% | 51.4 | 69.9% | 59.8% | 31.9% | 63.7% | 33.6% | 60.5 | 50.1% | 54.5% | 77 | 33.6% |
